“And” between values parts separate entries of the source, which are not always exact repeats. Identical values can stand only once. Like-named read-outs stand apart in the source and are kept apart here.
Columns and labels:
Details in all cases: concentration: 1 μM, replicates: in singlicate, n = 1
TLK2 = tested on: TLK2
TNIK = tested on: TNIK
TNK1 = tested on: TNK1
TNK2 = tested on: TNK2
TNNI3K = tested on: TNNI3K
TRKA = tested on: T1, TRKA
T1 construct: gene NTRK1

TRKB = tested on: TRKB
TRKC = tested on: T2, TRKC
T2 construct: gene NTRK3

TRPM6 = tested on: TRPM6
TSSK1B = tested on: TSSK1B
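Also: KINOMEscan kinase panel screen.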

## c1ccc(-c2cc(-c3c[nH]nc3-c3ccccn3)ccn2)cc1 [GW576604]
TLK2
  %Inh: 0%
TNIK
  %Inh: 72%
TNK1
  %Inh: 0%
TNK2
  %Inh: 1%
TNNI3K
  %Inh: 89%
TRKA
  %Inh: 54%
TRKB
  %Inh: 25%
TRKC
  %Inh: 0%
TRPM6
  %Inh: 11%
TSSK1B
  %Inh: 3%

## CN(C(=O)c1ccc(-c2cc(-c3c[nH]nc3-c3ccccn3)ccn2)cc1)C1CCOCC1 [GW810083]
TLK2
  %Inh: 0%
TNIK
  %Inh: 23%
TNK1
  %Inh: 0%
TNK2
  %Inh: 0%
TNNI3K
  %Inh: 0%
TRKA
  %Inh: 38%
TRKB
  %Inh: 41%
TRKC
  %Inh: 17%
TRPM6
  %Inh: 0%
TSSK1B
  %Inh: 0%

## O=C(NCCNc1ccnc(Nc2ccc(F)cc2)n1)c1cc2ccccc2s1 [GSK1379874]
TLK2
  %Inh: 0%
TNIK
  %Inh: 0%
TNK1
  %Inh: 0%
TNK2
  %Inh: 7%
TNNI3K
  %Inh: 0%
TRKA
  %Inh: 0%
TRKB
  %Inh: 4%
TRKC
  %Inh: 38%
TRPM6
  %Inh: 11%
TSSK1B
  %Inh: 0%

## C[C@@H](Oc1cc(-n2cnc3ccc(NC(=O)NC(C)(C)C)cc32)sc1C(N)=O)c1ccccc1Cl [GSK346294]
TLK2
  %Inh: 0%
TNIK
  %Inh: 0%
TNK1
  %Inh: 0%
TNK2
  %Inh: 9%
TNNI3K
  %Inh: 13%
TRKA
  %Inh: 33%
TRKB
  %Inh: 0%
TRKC
  %Inh: 0%
TRPM6
  %Inh: 0%
TSSK1B
  %Inh: 20%

## O=c1cc(N2CCOCC2)nc2n(Cc3cccc(F)c3)ccn12 [GSK2297430]
TLK2
  %Inh: 0%
TNIK
  %Inh: 0%
TNK1
  %Inh: 0%
TNK2
  %Inh: 18%
TNNI3K
  %Inh: 0%
TRKA
  %Inh: 54%
TRKB
  %Inh: 27%
TRKC
  %Inh: 6%
TRPM6
  %Inh: 0%
TSSK1B
  %Inh: 12%

## O=C(Nc1n[nH]c2cc(-c3cccc(F)c3)ccc12)C1CC1 [SB-735464]
TLK2
  %Inh: 0%
TNIK
  %Inh: 72%
TNK1
  %Inh: 9%
TNK2
  %Inh: 0%
TNNI3K
  %Inh: 0%
TRKA
  %Inh: 4%
TRKB
  %Inh: 2%
TRKC
  %Inh: 38%
TRPM6
  %Inh: 7%
TSSK1B
  %Inh: 0%

## [2H]C([2H])(c1cccc(C(F)(F)F)c1C)n1ccn2c(=O)nc(N3CCOCC3)cc12 [GSK2336394]
TLK2
  %Inh: 0%
TNIK
  %Inh: 0%
TNK1
  %Inh: 4%
TNK2
  %Inh: 7%
TNNI3K
  %Inh: 0%
TRKA
  %Inh: 0%
TRKB
  %Inh: 0%
TRKC
  %Inh: 0%
TRPM6
  %Inh: 53%
TSSK1B
  %Inh: 0%

## CCc1nc(-c2cccc(C)c2)c(-c2ccnc(NCc3ccccc3)c2)s1
TLK2
  %Inh: 0%
TNIK
  %Inh: 24%
TNK1
  %Inh: 0%
TNK2
  %Inh: 0%
TNNI3K
  %Inh: 0%
TRKA
  %Inh: 0%
TRKB
  %Inh: 0%
TRKC
  %Inh: 0%
TRPM6
  %Inh: 0%
TSSK1B
  %Inh: 22%

## CC(C)(CN)c1nc(-c2ccc(Cl)c(O)c2)c(-c2ccncc2)[nH]1.O=C(O)C(F)(F)F [SB-477794]
TLK2; 1 µM
  %Inh: 10% and 4%
TNIK; 1 µM
  %Inh: 89% and 87%
TNK1; 1 µM
  %Inh: 0% and 84%
TNK2; 1 µM
  %Inh: 0% and 5%
TNNI3K; 1 µM
  %Inh: 85% and 77%
TRKA; 1 µM
  %Inh: 0% and 49%
TRKB; 1 µM
  %Inh: 75% and 32%
TRKC; 1 µM
  %Inh: 55% and 46%
TRPM6; 1 µM
  %Inh: 69% and 54%
TSSK1B; 1 µM
  %Inh: 17% and 0%

## N#Cc1ccc(-c2cc(-c3c[nH]nc3-c3ccccn3)ccn2)cc1 [GW693028]
TLK2
  %Inh: 0%
TNIK
  %Inh: 75%
TNK1
  %Inh: 0%
TNK2
  %Inh: 12%
TNNI3K
  %Inh: 31%
TRKA
  %Inh: 0%
TRKB
  %Inh: 4%
TRKC
  %Inh: 16%
TRPM6
  %Inh: 0%
TSSK1B
  %Inh: 16%

## CCn1cnc2c(N)ncnc21 [GW345098]
TLK2
  %Inh: 0%
TNIK
  %Inh: 17%
TNK1
  %Inh: 7%
TNK2
  %Inh: 10%
TNNI3K
  %Inh: 4%
TRKA
  %Inh: 24%
TRKB
  %Inh: 0%
TRKC
  %Inh: 7%
TRPM6
  %Inh: 81%
TSSK1B
  %Inh: 20%

## CN1c2ccc(NCc3ccc(F)cc3)cc2-c2c(cnn2C)S1(=O)=O
TLK2
  %Inh: 0%
TNIK
  %Inh: 38%
TNK1
  %Inh: 35%
TNK2
  %Inh: 0%
TNNI3K
  %Inh: 2%
TRKA
  %Inh: 0%
TRKB
  %Inh: 0%
TRKC
  %Inh: 2%
TRPM6
  %Inh: 0%
TSSK1B
  %Inh: 0%

## O=C1Cc2cc(Nc3nc(NCc4cccc(S(=O)(=O)C(F)(F)F)c4)ncc3C(F)(F)F)ccc2N1
TLK2
  %Inh: 3%
TNIK
  %Inh: 0%
TNK1
  %Inh: 0%
TNK2
  %Inh: 10%
TNNI3K
  %Inh: 0%
TRKA
  %Inh: 17%
TRKB
  %Inh: 0%
TRKC
  %Inh: 10%
TRPM6
  %Inh: 0%
TSSK1B
  %Inh: 19%

## COc1ccc(Nc2nccc(N3CCC(NC(=O)Nc4cccc(C(C)=O)c4)C3)n2)cc1 (stereo not shown) [GSK1379731]
TLK2
  %Inh: 0%
TNIK
  %Inh: 0%
TNK1
  %Inh: 0%
TNK2
  %Inh: 0%
TNNI3K
  %Inh: 48%
TRKA
  %Inh: 50%
TRKB
  %Inh: 44%
TRKC
  %Inh: 78%
TRPM6
  %Inh: 2%
TSSK1B
  %Inh: 0%

## Cc1nnc(-c2ccc(C)c(-c3ccc(C(=O)Nc4ccc(NS(C)(=O)=O)cc4)cc3)c2)o1 [GW702865]
TLK2
  %Inh: 4%
TNIK
  %Inh: 0%
TNK1
  %Inh: 0%
TNK2
  %Inh: 3%
TNNI3K
  %Inh: 0%
TRKA
  %Inh: 23%
TRKB
  %Inh: 0%
TRKC
  %Inh: 26%
TRPM6
  %Inh: 7%
TSSK1B
  %Inh: 15%

## CC(=O)Nc1ccc(COc2ccc(Nc3ccnc4cc(-c5ccccn5)ccc34)cc2)cc1.Cl [GW440148]
TLK2
  %Inh: 25%
TNIK
  %Inh: 0%
TNK1
  %Inh: 6%
TNK2
  %Inh: 37%
TNNI3K
  %Inh: 2%
TRKA
  %Inh: 14%
TRKB
  %Inh: 11%
TRKC
  %Inh: 25%
TRPM6
  %Inh: 42%
TSSK1B
  %Inh: 1%
